{"source": "paper PMC7862700", "about": "“An all-to-all approach to the identification of sequence-specific readers for epigenetic DNA modifications on cytosine”", "assay_in_all_cases": "DAPPL (digital affinity profiling via proximity ligation, sequencing); 10 mM Tris-HCl pH 7.5, 50 mM NaCl, 1 mM DTT, 4% glycerol, room temperature, 30 min; GST-TFs on glutathione beads, 16-mer random dsDNA library, 0.1% formaldehyde crosslink after washing; high values mean tight binding", "details_in_all_cases": "protein: recombinant; tags: N-terminal GST; dsDNA, one strand shown", "key": {"ETV1": {"target": "ETV1 (Homo sapiens, UniProt P50549 1-477)", "sequence (P50549 whole entry, the tested form may be a part)": "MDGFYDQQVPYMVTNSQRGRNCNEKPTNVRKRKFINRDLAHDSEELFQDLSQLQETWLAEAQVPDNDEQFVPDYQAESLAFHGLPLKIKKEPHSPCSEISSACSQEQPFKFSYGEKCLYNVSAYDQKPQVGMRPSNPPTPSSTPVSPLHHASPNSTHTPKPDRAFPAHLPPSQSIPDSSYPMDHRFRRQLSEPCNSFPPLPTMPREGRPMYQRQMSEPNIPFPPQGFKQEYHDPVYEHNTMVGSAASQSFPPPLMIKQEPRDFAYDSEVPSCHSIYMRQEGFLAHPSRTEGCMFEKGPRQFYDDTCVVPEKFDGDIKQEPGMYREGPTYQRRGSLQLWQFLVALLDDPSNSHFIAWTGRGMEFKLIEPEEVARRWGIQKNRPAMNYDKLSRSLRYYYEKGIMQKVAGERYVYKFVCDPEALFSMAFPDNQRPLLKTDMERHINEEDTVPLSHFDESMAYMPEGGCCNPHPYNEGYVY", "in_short": "(§1)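 Pools were built from human transcription factors expressed in yeast as GST fusions, captured on glutathione beads and DNA-barcoded, along with a tag-only sample. Incubation with 200 nmole of a 16-mer random double-stranded DNA library lasted 30 min at room temperature in Tris/NaCl/DTT/glycerol buffer, and was followed by washing, 0.1% formaldehyde crosslinking, proximity ligation, PCR amplification and Illumina NextSeq500 sequencing. Binding signal is the quotient of each hexamer's read frequency for a factor and its frequency for the tag-only sample.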"}, "ERF": {"target": "T1, ERF (Homo sapiens, UniProt P50548 1-548)", "T1 sequence": "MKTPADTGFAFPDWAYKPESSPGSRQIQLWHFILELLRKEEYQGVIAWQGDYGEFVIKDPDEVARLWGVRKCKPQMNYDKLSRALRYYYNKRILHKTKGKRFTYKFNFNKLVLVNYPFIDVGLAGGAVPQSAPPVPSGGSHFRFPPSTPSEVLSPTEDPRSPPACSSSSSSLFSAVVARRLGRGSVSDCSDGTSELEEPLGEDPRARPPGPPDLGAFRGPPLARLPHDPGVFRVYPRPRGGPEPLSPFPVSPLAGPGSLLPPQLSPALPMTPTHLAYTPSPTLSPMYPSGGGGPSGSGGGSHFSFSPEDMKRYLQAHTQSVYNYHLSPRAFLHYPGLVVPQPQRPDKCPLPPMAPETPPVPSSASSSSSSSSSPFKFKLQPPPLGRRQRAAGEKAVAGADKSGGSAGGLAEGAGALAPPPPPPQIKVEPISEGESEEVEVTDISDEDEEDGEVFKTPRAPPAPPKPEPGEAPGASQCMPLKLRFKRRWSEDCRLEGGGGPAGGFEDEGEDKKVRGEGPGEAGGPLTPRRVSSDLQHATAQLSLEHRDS", "in_short": "as §1"}, "ETV3L": {"target": "T2, ETV3L (Homo sapiens, UniProt Q6ZN32 1-361)", "T2 sequence": "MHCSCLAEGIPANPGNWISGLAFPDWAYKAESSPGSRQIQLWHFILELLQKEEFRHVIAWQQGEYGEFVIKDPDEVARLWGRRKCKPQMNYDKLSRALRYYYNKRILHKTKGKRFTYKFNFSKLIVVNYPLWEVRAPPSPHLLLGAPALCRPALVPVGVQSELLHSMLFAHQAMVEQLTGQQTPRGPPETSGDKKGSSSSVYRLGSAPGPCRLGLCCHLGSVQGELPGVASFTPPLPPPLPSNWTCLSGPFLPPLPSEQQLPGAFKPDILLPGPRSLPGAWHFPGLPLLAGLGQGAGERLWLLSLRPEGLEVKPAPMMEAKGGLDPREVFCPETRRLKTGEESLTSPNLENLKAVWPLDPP", "in_short": "as §1"}, "ETS2": {"target": "T3, ETS2 (Homo sapiens, UniProt P15036 1-469)", "T3 sequence": "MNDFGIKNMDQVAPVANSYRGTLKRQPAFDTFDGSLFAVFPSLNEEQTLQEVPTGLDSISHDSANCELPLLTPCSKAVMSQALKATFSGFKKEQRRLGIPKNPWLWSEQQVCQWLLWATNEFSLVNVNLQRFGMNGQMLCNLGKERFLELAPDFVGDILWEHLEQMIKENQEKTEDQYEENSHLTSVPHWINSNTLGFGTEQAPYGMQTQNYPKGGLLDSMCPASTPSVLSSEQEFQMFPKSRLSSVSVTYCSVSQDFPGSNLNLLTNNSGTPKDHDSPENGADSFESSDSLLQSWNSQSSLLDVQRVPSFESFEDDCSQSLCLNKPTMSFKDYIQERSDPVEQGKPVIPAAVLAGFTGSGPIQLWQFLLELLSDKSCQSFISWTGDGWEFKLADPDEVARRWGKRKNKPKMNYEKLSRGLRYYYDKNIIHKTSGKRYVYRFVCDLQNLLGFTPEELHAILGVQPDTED", "in_short": "as §1"}, "SPDEF": {"target": "T4, SPDEF (Homo sapiens, UniProt O95238 1-335)", "T4 sequence": "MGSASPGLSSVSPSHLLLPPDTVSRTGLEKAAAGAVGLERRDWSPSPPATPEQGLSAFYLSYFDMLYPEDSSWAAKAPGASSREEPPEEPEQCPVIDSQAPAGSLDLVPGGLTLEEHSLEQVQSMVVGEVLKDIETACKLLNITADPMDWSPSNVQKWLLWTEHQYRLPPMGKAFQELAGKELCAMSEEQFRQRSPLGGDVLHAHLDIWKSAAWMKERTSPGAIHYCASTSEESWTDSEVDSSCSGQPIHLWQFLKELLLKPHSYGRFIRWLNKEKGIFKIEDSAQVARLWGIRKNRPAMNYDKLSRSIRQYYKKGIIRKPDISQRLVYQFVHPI", "in_short": "as §1"}, "ETV7": {"target": "T5, ETV7 (Homo sapiens, UniProt Q9Y603 1-341)", "T5 sequence": "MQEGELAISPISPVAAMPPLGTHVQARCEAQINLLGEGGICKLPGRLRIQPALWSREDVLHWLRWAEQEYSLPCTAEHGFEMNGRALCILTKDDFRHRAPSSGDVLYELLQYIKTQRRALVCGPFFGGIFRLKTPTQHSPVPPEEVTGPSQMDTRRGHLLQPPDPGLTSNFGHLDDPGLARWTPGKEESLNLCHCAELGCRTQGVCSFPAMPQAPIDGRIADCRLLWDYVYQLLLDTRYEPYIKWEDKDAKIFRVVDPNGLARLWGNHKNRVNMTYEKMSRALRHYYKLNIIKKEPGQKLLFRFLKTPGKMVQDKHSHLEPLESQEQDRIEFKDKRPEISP", "in_short": "as §1"}, "ELF5": {"target": "T6, ELF5 (Homo sapiens, UniProt Q9UKW6-2 1-255)", "T6 sequence": "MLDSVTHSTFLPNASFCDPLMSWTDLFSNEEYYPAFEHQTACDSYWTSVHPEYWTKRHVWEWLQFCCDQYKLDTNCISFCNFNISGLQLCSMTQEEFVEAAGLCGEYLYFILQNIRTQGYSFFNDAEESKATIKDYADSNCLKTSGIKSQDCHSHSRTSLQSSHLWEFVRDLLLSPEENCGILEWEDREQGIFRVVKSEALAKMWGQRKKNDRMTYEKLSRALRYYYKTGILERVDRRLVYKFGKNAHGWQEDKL", "in_short": "as §1"}, "ETV3": {"target": "T7, ETV3 (Homo sapiens, UniProt P41162-2 1-143)", "T7 sequence": "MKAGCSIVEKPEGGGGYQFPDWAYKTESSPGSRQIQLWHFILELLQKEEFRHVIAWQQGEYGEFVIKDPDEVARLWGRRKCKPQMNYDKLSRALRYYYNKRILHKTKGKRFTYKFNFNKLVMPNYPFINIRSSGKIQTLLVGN", "in_short": "as §1"}, "ETV6": {"target": "ETV6 (Homo sapiens, UniProt P41212 1-452)", "sequence (P41212 whole entry)": "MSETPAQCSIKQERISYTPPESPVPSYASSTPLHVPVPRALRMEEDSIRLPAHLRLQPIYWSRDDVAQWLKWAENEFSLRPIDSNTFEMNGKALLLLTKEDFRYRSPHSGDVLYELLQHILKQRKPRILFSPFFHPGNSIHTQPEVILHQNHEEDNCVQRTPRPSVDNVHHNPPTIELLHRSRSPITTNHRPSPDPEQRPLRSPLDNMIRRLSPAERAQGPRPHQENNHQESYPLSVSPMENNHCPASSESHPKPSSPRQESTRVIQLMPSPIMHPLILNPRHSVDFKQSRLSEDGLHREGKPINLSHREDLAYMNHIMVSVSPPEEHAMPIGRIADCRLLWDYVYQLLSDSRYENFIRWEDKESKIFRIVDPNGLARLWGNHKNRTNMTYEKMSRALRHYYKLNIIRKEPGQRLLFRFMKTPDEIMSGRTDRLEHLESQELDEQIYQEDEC", "in_short": "as §1"}}, "data": [{"sequence": "TATTCT", "values": [{"measurement": "binding signal", "setting": "ETV1", "result": "1.4 fold enrichment (6-mer frequency, TF over GST control)"}, {"measurement": "binding signal", "setting": "ERF", "result": "1.22 fold enrichment (6-mer frequency, TF over GST control)"}, {"measurement": "binding signal", "setting": "ETV3L", "result": "1.35 fold enrichment (6-mer frequency, TF over GST control)"}, {"measurement": "binding signal", "setting": "ETS2", "result": "1.36 fold enrichment (6-mer frequency, TF over GST control)"}, {"measurement": "binding signal", "setting": "SPDEF", "result": "1.34 fold enrichment (6-mer frequency, TF over GST control)"}, {"measurement": "binding signal", "setting": "ETV7", "result": "1.42 fold enrichment (6-mer frequency, TF over GST control)"}, {"measurement": "binding signal", "setting": "ELF5", "result": "1.32 fold enrichment (6-mer frequency, TF over GST control)"}, {"measurement": "binding signal", "setting": "ETV3", "result": "1.31 fold enrichment (6-mer frequency, TF over GST control)"}, {"measurement": "binding signal", "setting": "ETV6", "result": "1.4 fold enrichment (6-mer frequency, TF over GST control)"}]}]}
